# “And” between values parts separate entries of the source, which are not always exact repeats. Equal entries are not always repeated.
# Legend:
# Type in all cases: functional
# [1] = target: Solute carrier family 2, facilitated glucose transporter member 1 (Homo sapiens) (UniProt P11166); test: ST_JUDE_LEISH: Cytotoxicity at 2uM final concentration against transgenic Leishmania Mexicana promastigotes LmGLUT1 that are glucose transport deficient and complemented with the human glucose transporter GLUT1. Activity is measured by DNA content using SYBR green in vitro
# [2] = target: Hexose transporter 1 (Plasmodium falciparum) (UniProt O97467); test: ST_JUDE_LEISH: Cytotoxicity at 2uM final concentration against transgenic Leishmania Mexicana promastigotes LmPfHT that are glucose transport deficient and complemented with the Plasmodium falciparum hexose transporter. Activity is measured by DNA content using SYBR green in vitro
# [3] = target: Glucose transporter (Leishmania mexicana) (UniProt O61059); test: ST_JUDE_LEISH: Cytotoxicity at 2uM final concentration against transgenic Leishmania Mexicana promastigotes LmGT2 that are glucose transport deficient and complemented with the L. Mexicana glucose transporter 2. Activity is measured by DNA content using SYBR green in vitro
# Sequence of Solute carrier family 2, facilitated glucose transporter member 1 (Homo sapiens) (P11166 whole entry): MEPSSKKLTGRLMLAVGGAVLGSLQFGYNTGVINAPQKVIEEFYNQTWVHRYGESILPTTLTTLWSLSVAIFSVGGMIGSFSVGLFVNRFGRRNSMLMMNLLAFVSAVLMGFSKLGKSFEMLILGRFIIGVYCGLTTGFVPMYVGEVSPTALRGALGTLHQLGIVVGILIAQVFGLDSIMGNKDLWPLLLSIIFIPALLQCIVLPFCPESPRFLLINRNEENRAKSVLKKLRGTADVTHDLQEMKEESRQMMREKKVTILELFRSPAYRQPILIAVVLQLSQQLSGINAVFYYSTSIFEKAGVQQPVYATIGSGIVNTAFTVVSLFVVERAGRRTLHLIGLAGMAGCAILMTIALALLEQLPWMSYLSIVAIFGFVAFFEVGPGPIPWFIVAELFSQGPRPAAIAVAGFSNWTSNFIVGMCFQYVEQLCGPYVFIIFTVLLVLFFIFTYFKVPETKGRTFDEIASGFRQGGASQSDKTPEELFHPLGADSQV
Structure (SMILES),inhibition [1],inhibition [2],inhibition [3]
O=C(/C=C/C=C/c1ccccc1)NCCCCCN1CCC(c2c[nH]c3ccccc23)CC1,3.2%,4.23%,1.69%
O=C(Nc1ccc2c(c1)CCN2C1CCN(Cc2cccc3cc[nH]c23)C1)c1ccco1 (centres undefined),0.46%,-0.85%,1.83%
COc1cccc2cc(C(=O)N[C@@H](CC(C)C)C(=O)N[C@H](C=NN3CCOC3=O)Cc3ccccc3)oc12,-0.71%,0.23%,-0.91%
CC1CC(NCCCNc2cc(=O)c3ccccc3[nH]2)c2c1cc(Cl)c(Cl)c2Cl (centres undefined),-1.8%,-2.9%,2.54%
CN(C)S(=O)(=O)n1ncc2c3c(N)nc(N)nc3ccc21,0.68%,1.22%,0.96%
Cc1cc(C)cc(Oc2c(C(F)(F)F)oc3c(CN4CC(C)OC(C)C4)c(O)ccc3c2=O)c1 (centres undefined),-0.42%,-1.36%,1.31%
O=C(Nc1cccc(-c2nn3ccccc3c2-c2ccnc(Nc3ccc(NCCCN4CCOCC4)c(F)c3)n2)c1)c1c(F)cccc1F,46.9%,30.5%,5.22%
COC(=O)c1cccc(NC(=O)NC2CCN(c3ccnc(Nc4ccc(F)cc4)n3)C2)c1 (centres undefined),2.08%,1.14%,-0.55%
CN1CCN(c2ccc(Nc3nccc(-c4c(-c5cccc(NC(=O)c6c(F)cccc6F)c5)nn5ccccc45)n3)cc2)CC1,21.9%,17.8%,4.51%
NS(=O)(=O)c1ccc(CNC(=O)c2cnc3c(O)cccc3c2Nc2cccc(NC(=O)c3ccc(Cl)c(Cl)c3)c2)cc1,5.22%,5.59%,5.34%
COc1cc2nc(NCCn3ccnc3C)nc(NCCc3ccccc3)c2cc1OC,1.91%,1.02%,2.18%
FC(F)(F)c1ccc2[nH]c(-c3ccc(-c4cccc(CN5CCC(CCN6CCCCC6)CC5)c4)cc3)nc2c1,3.12%,4.82%,2.53%
O=C(C=Cc1ccc(Cl)c(Cl)c1)NCCCCCN1CCC(CCCNC(=O)c2ccc3c(c2)OCO3)CC1,4.5%,4.24%,-3.71%
O=C(Nc1cc(Cl)cc(Cl)c1)c1cc(Cl)c(=O)n(Cc2ccc(Cl)cc2)c1,3%,5.94%,-0.15%
Cc1ccc(NC(=O)NC2CCN(CCCCCNC(=O)/C=C/c3ccc(Cl)c(Cl)c3)CC2)cc1C,-0.29%,-0.57%,-1.51%
Fc1ccc2[nH]c(-c3cccc(-c4cccc(CNCC5CCCO5)c4)c3)nc2c1 (centres undefined),-0.33%,-0.14%,-1.55%
O=C(Nc1ccccc1)OCCOc1ccc(CC2SC(=O)NC2=O)cc1 (centres undefined),2.13%,3.76%,2.23%
CNc1ccc(CNCc2ccc(-c3ccc(-c4nc5cc(C(F)(F)F)ccc5[nH]4)cc3)cc2)cc1,0.54%,-1.86%,9.71%
COc1cc(-c2nc(-c3ccncc3)c(-c3ccc4c(c3)CCC4=NO)[nH]2)ccc1OCCN1CCN(C)CC1,6.6%,6.49%,5.31%
Nc1nc(N)c2c(ccc3c2ccn3CCCCO)n1,5.49%,7.01%,6.28%
Cc1cccc2nc(-c3ccc(-c4ccc(CN5CCN(CC6CCCN(C)C6)CC5)cc4)cc3)[nH]c12 (centres undefined),8.82%,10.8%,6.25%
O=C(/C=C/c1ccc(C(F)(F)F)cc1)NCCCCCN1CCCN(C(=O)Nc2ccc(Cl)c(Cl)c2)CC1,-0.66%,-0.09%,-0.19%
CC(=O)N1N=C(c2ccc(F)cc2)Sc2c1nc(-c1ccccc1)n2C(C)=O,8.6%,7.94%,8.7%

Structure (SMILES),inhibition [1],inhibition [2],inhibition [3]
CCC(C)c1ccc(NC(=O)Nc2ccc(Cn3ncc(N4CCCNCC4)c(Cl)c3=O)cc2)cc1 (centres undefined),3.78%,4.71%,-0.01%
CO[C@H](C)[C@H](NC(=O)[C@H](CC(C)C)[C@H](CCC(F)(F)F)N(O)C=O)C(=O)Nc1nccs1,4.95%,4.95%,3.68%
NCC1CCCN1Cc1cccc(-c2ccc(-c3nc4ccccc4[nH]3)s2)c1 (centres undefined),9.15%,8.03%,7.51%
Cc1ccc(Cc2cccc3nc(N)nc(N)c23)cc1,1.2%,0.71%,-0.6%
NC(=O)c1cccc(C(=O)Nc2cccc(-c3cccc(-c4nc5ccccc5[nH]4)c3)c2)c1,5.87%,5.18%,4.03%
Cc1cc(NC(=O)c2cc(S(=O)(=O)N3CCCCC3)ccc2C)no1,4.25%,4.4%,2.15%
Nc1c2c(nc3cc(NC(=O)c4ccc([N+](=O)[O-])cc4)ccc13)CCCC2,5.2%,9.51%,4.23%
CC(C)CC(NC(=O)c1cccc(OCCN2CCOCC2)c1)C(=O)NC(/C=N/NC(=O)c1ccccc1)CCc1ccccc1 (centres undefined),7.09%,8.91%,5.71%
CC(C)NCc1cccc(-c2cccc(NC(=O)c3cccc(C#N)c3)c2)c1,5.22%,4.93%,5.23%
CCOC(=O)c1[nH]c2ccc(F)cc2c1NC(=O)CN1CCN(c2cccc(C(F)(F)F)c2)CC1,0.03%,0.43%,-2.97%
O=C(Nc1ccc(Cl)cc1)OCCn1nnnc1C(c1ccc(Cl)cc1)N1CCOCC1 (centres undefined),2.79%,0.7%,2.38%
COc1ccc(C(=O)N2CCc3cc4nccc(N5CCN6CCC[C@H]6C5)c4cc32)cc1,2.59%,3.64%,4.3%
Cc1ccc2[nH]c(C)cc(=NN=Cc3ccccc3Cl)c2c1,2.11%,3.39%,0.08%
COc1ccccc1C1CN(CCNC(=O)c2nc(C)c[nH]2)Cc2ccccc2O1 (centres undefined),0.43%,2.02%,5.66%
CNCCNCc1cccc(-c2ccc(-c3nc4cccc(C)c4[nH]3)s2)c1,-0.6%,0.01%,-0.03%
CCc1ccccc1-c1csc(C(=O)NCC2CCN(Cc3ccc(C(C)(C)C)cc3)C2)c1 (centres undefined),6.04%,4.94%,4.81%
CCOc1cc(C=Cc2nc(O)c3ccccc3n2)cc(Cl)c1O,5.1%,4.12%,2.7%
O=C(Nc1cccc(CN2CCCN(Cc3cccc(O)c3)CC2)c1)c1ccc2ccccc2c1,1.01%,1.53%,-2.82%
Cn1cncc1C(=O)Nc1ccc(-c2cccc(-c3nc4cc(C(F)(F)F)ccc4[nH]3)c2)cc1,1.53%,1.11%,2.32%
CCOc1cc(C(=O)NCc2cc(Cl)cc(Cl)c2)ccc1-c1nc2cc(Cl)ccc2[nH]1,1.6%,2.18%,1.11%
COc1cc2nc(N3CCC(CNC(=O)c4ccc(-c5ccc(C(F)(F)F)cc5)cc4)CC3)nc(N)c2cc1OC,2.82%,2.34%,-0.23%
CCCCNC(=O)[C@H](CC1CCCCC1)NC(=O)c1ccc(O)c(-c2ccc(Cl)c(Cl)c2)c1,-0.2%,-1.98%,0.36%
CCNc1cc(C(=O)N[C@@H](Cc2ccccc2)[C@H](O)CNCc2ccc3c(c2)OCCO3)cc(N2CCCCS2(=O)=O)c1,0.98%,1.25%,1.57%

Structure (SMILES),inhibition [1],inhibition [2],inhibition [3]
O=C(Nc1ccc2c(c1)CCN(C1CCC1)CC2)c1ccc(-n2ccnc2)cn1,1.81%,2.97%,2.28%
COc1ccc2nccc([C@@H](O)CN3CCC(NCc4cc5c(F)ccc(F)c5[nH]4)CC3)c2n1,87.9%,86.8%,87.2%
COc1ccc(C[C@H](N)C(=O)N[C@H]2[C@@H](O)[C@H](n3cnc4c(N(C)C)ncnc43)O[C@@H]2CO)cc1,3.7% and 0.1%,1.9% and 3.79%,3.16% and 2.8%
CCOc1cc(Cl)c(C(C)NC(=O)c2cccc(OC)c2)cc1OCC (centres undefined),7.84%,7.46%,4.84%
CC1(C)N=C(N)N=C(N)N1OCCCCON1C(N)=NC(N)=NC1(C)C,3.48%,3.55%,3.76%
O=C(/C=C/c1ccc(Cl)c(Cl)c1)NCCCCCCN1CCCN(C(=O)Nc2ccc(Cl)c(C(F)(F)F)c2)CC1,-1.95%,0.9%,-1.22%
Cc1cc2[nH]c(-c3ccc(C(=O)NCCCN4CCN(c5cccc(Cl)c5)CC4)s3)nc2cc1Cl,3.07%,3.29%,2.02%
N#Cc1cccc(NC(=O)c2ccc(S(=O)(=O)NCC3CCCN3CC3CCCCC3)cc2)c1 (centres undefined),2.47%,4.27%,1.88%
O=C(Cc1c[nH]cn1)Nc1cccc(-c2ccc(-c3nc4cc(F)ccc4[nH]3)cc2)c1,9.26%,10.1%,7.18%
CCN1CCN(Cc2ccc(-c3ccc(NS(=O)(=O)c4cccc5cccnc45)cc3)cc2)CC1,20.6%,14%,9.92%
CN1CCN(c2ccc(-c3cc(-c4ccncc4)c(-c4ccc(Cl)c(O)c4)o3)cc2)CC1,-0.86%,0%,-1.14%
CN(C)CCN(C)Cc1cccc(-c2cccc(NC(=O)c3cccc(C#N)c3)c2)c1,2.87%,2.86%,4.89%
COc1ccc2nccc([C@@H](O)CN3CCC(NC(=O)c4ccc(Oc5ccccc5)cc4)CC3)c2c1,3.02%,8.83%,1.34%
O=C(c1ccc(Cl)cc1)N1CCOC(CCN2CCC(c3ccccc3)CC2)(c2ccc(Cl)c(Cl)c2)C1 (centres undefined),0.85%,-0.89%,-0.89%
CO/C(=C\C=C\c1cc2cc(Cl)c(Cl)cc2[nH]1)C(=O)NC1CC2CCC(C1)N2C (centres undefined),0.15%,1.93%,-1.99%
CCCOc1ccc(C(=O)Nc2nonc2-c2ccc(OC)c(OC)c2)cc1,8.69%,7.86%,5.89%
Nc1ccc2[nH]cc(C3CCN(CC4CCN(C(=O)/C=C/c5ccc(Cl)c(Cl)c5)CC4)CC3)c2n1,2.32%,1.93%,-0.49%
Cc1cc(=NN=Cc2cccc(Cl)c2)c2ccccc2[nH]1,5.11%,6.14%,3.65%
CCOc1cc(C(=O)N[C@@H](Cc2ccccc2)[C@H](O)CNCc2cc(OC)cc(OC)c2)cc(N2CCCC2=O)c1,9.97%,8.91%,2.86%
Nc1nc(N)c2c(ccc3ccccc32)n1,14.7%,28.9%,19%
OC(c1ccccc1)C1CN(CCC2CC3CCC2C3)CCC1(O)c1ccccc1 (centres undefined),-0.77%,-3.69%,-3.24%
CCN(Cc1ccc(-c2ccc(C(F)(F)F)cc2)cc1)C(=O)Cn1c(SCc2cccc(F)c2F)cc(=O)c2cc(CN3CCCCC3)ccc21,0.46%,0.7%,5.02%

# Source: ChEMBL document CHEMBL3433997, “St. Jude Leishmania screening dataset” (2016)
